Bioassay records as filed in PubChem BioAssay.
The list is not random: actives were taken first. Their share in the collection is about 11%.
Tau fibril ThT = blocks human tau fibril formation measured by thioflavin T; recombinant tau K18 P301L, heparin-induced fibrillization, ThT fluorescence; Potency, µM (top dose mostly 57.4 µM), for inactives: top-dose activity, negative = inhibition, hits mostly inhibitors; actives 2.1% (n = 270,000); further: potency means the concentration at half of the fitted maximal effect; nearly all actives have a fitted effect of over 55% in size
Target sequence (P10636 561-689 P618L limits assumed): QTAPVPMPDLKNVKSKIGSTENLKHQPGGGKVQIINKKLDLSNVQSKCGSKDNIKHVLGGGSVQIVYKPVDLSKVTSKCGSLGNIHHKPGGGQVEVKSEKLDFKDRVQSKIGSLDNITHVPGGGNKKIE
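Using a mix of unlabeled (15 uM) and Alexa 594-labeled (0.24 uM) tau K18 P301L, heparin-triggered fibrillization over 6 hr at 37 C was scored by ThT fluorescence.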
Tau fluor counter = counter-screen for tau fibril formation inhibitors | tau K18 P301L Alexa594 fluorescence, heparin fibrillization | Potency, µM (titrated, usually from 57.7 µM), inactives show at the top dose activity change, negative = decrease | actives 0.93% (n = 280,000); further: potency means the concentration at half of the fitted maximal effect; nearly all actives have a fitted effect of over 55% in size
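Human tau K18 P301L (15 uM unlabeled, 0.24 uM Alexa 594-labeled) in 100 mM sodium acetate pH 7 with 20 uM heparin, 6 hr at 37 C. ThT 30 uM added, 1 hr ambient; Alexa 594 FP and total fluorescence read at 555/632 nm.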
Tau fibril FP = inhibitors of human tau fibril formation; actives 0.39% (n = 280,000); P10636; AID 1468; K18 P301L tau heparin fibrillization, Alexa594 FP, 6 h; Potency, µM (doses to about 57.7 µM), for inactives: top-dose activity, negative = inhibition, hits mostly inhibitors; further: potency means the concentration at half of the fitted maximal effect; nearly all actives have a fitted effect of over 55% in size
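K18 P301L tau (15 uM unlabeled/0.24 uM Alexa 594-labeled, final) + compound + heparin 20 uM final; 100 mM NaOAc pH 7; 6 hr 37 C; ThT 30 uM final added, 1 hr RT; FP ex 555/em 632 nm.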
Coupling enz = counter-screen for Giardia aldolase inhibitors: coupling enzyme system. actives 0.67% (n = 290,000). coupling enzyme system counterscreen, AmpLite Red fluorescence. activity change, negative = inhibition, % at 58.2 µM, hits read low; in the data active means activity change below about -30%
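Activity here indicates interference with the coupling reaction, not aldolase inhibition. Compounds at 57.5 uM final met coupling enzymes for 10 min at RT; substrate and AmpLite Red detection followed, with a 525/598 nm fluorescence read after 20 min.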
G9a block = blocks human histone lysine methyltransferase G9a | Potency, µM (doses to about 102 µM), inactives show at the highest dose activity, negative = inhibition, hits mostly inhibitors | G9a H3K9 monomethylation, AlphaScreen, 2 h | actives 8.8% (n = 350,000) | AID 504332; further: potency means the concentration at half of the fitted maximal effect; nearly all actives have a fitted effect of over 75% in size
Target sequence (Q96KQ7 913-1193 limits assumed): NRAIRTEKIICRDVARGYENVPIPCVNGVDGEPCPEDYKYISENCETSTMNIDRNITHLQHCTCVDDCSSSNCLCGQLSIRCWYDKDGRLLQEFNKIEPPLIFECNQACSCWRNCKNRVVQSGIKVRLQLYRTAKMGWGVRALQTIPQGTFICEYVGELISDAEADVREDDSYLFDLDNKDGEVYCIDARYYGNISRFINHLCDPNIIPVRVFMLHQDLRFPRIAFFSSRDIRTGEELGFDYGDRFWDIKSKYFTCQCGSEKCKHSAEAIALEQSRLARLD
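AlphaScreen read-out: biotin-H3K9 peptide (500 nM) methylation by 20 nM enzyme with 20 uM SAM, 2 h at room temperature after 15 min compound preincubation; anti-monomethyl H3K9 antibody plus donor/acceptor beads, 10 min dark.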
Sfp inh = inhibitors of Bacillus subtilis Sfp phosphopantetheinyl transferase | actives 3.5% (n = 310,000) | AID 1490 | Biochemical Sfp PPTase activity, qHTS | Potency, µM, without a hit: largest response in the series, negative = inhibition, hits mostly inhibitors;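 further: the enzyme is Sfp with the accession as filed and its product quenches rhodamine fluorescence; potency means the concentration at half of the fitted maximal effect; 0% = enzyme reaction without inhibitor and -100% = no enzyme wells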
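With Hepes-Na pH 7.6 buffer containing 10 mM MgCl2, Sfp (15 nM) modified BHQ-2-YbbR (12.5 uM) using rhodamine-CoA (5 uM). Two reads 30 minutes apart at 525/598 nm yielded each well's rate.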
The depositor's hits bear a star; ? = inconclusive; . = no result shown; [ ] = another dose, or the depositor's remark. Unless noted, the call rests on the fitted dose curve; in most records, active means well fitted curve in the direction sought with a large enough effect; inconclusive means small, poorly fitted or top-dose-only effect, or another doubt; inactive means no such curve, though single readings can be large; an effect the other way counts as inactive or inconclusive. Unless noted, on the % scale 0 is the no-effect control and ±100 the full control effect.

SMILES	Tau fibril ThT	Tau fluor counter	Tau fibril FP	Coupling enz	G9a block	Sfp inh
COc1ccc(C(=O)N/N=C/c2sc(N3CCOCC3)nc2-c2ccccc2)cc1OC	?	?	11.1%	3.0	-1.9%	9.9%
COc1cccc(=O)c2c(C)n(CC(=O)c3ccccc3)c(C)c12	14.1µM*	?	9.1%	-23.7	?	44.7µM*
N#CCSc1nnc(-c2sc3ccccc3c2Cl)o1	-17.1%	-13.1%	-2.1%	2.4	12.2%[59 µM]	-0.3%
CCn1c(CC(=O)Nc2ccc(F)cc2)nnc1SCC(=O)NC1CCCC1	.	.	.	5.5	?	5.6%
CCCn1c(N)c(N(CCOC)C(=O)c2ccc(N3CCCC3=O)cc2)c(=O)[nH]c1=O	.	.	.	.	56.2µM*	.
Cc1cc([N+](=O)[O-])ccc1NC(=O)Nc1ccccc1F	?	?	?	0.3	6.9%	5.8%
O=c1c2ccccc2n(Cc2cccc(F)c2)c(=O)n1Cc1ccccc1Cl	-9.5%	?	?	.	14.0%[59 µM]	.
CCOCCn1c(=NC(=O)c2cc(Cl)sc2Cl)sc2cc(S(N)(=O)=O)ccc21	2.2%	-5.4%	-4.0%	0.9	7.6%[59 µM]	18.2%
CCCN1CCN(CCCNC(=O)c2ccc3c(Cl)c4c(nc3c2)CCCC4)CC1	.	.	.	7.1	-5.6%	-1.0%
CC(=O)/C(=N/Nc1ccc(C)cc1)Sc1nnc(CCc2ccccc2)n1-c1ccccc1	?	-25.0%	0.2%	-2.6	?	-0.9%
Cc1c(/C=N/NC(N)=O)c2ccccn2c1C(=O)c1ccncc1	?	-13.0%	7.0%	-1.7	44.7µM*	1.3%
CCN(CC)c1ccc(NC(=O)C2CCN(S(=O)(=O)c3cnc[nH]3)CC2)c(C)c1	-14.2%	-14.3%	-2.7%	.	11.2µM*	.
C[C@H]([C@@H](N)C(=O)N[C@@H](C(=O)O)[C@@H]1O[C@H](n2ccc(=O)[nH]c2=O)[C@@H](O)[C@H]1O)[C@@H](O)c1ccc(O)cn1	6.9%	1.8%	8.5%	-17.0	3.16µM*	56.2µM*
CCCc1ccc(S(=O)(=O)N2CCN(C(C)C(=O)NCc3ccccc3)CC2)cc1 (centres undefined)	.	.	.	.	56.2µM*	.
CC(C)=CCC/C(C)=C/CC/C(C)=C/CC/C(C)=C/CC1=C(C)C(=O)c2ccccc2C1=O	?	?	5.3%	-33.7*	?	?
COc1ccc(-c2nc(-c3ccccc3)c(NC(C)C)o2)cc1	1.6%	2.4%	6.1%	3.8	.	-8.4%
Cn1c(-c2ccccc2)cnc1NCc1ccc(F)cc1	.	.	.	-0.8	.	-31.8%
Nc1[nH]n2c(=O)c3c(nc2c1N=Nc1ccccc1)CCCC3	4.47µM*	?	0.9%	-5.8	-33.6%	-0.5%
COc1cccc(CCNC(=O)c2ccc(OC)c(OC3CCN(C(C)C)CC3)c2)c1	.	.	.	.	-9.9%[0.501 µM]	7.9%
NN/C(=C\[N+](=O)[O-])Nc1ccc(Cl)cc1	15.8µM*	?	-1.8%	-0.8	1.26µM*	-7.4%
CCOC(=O)/C(=N\Nc1ccccc1Cl)N(C)C1CCCCC1	?	-24.3%	-3.1%	0.3	10µM*	-11.5%
COc1ccc(C(=O)N2CCC3(CCCN(Cc4cc(C(F)(F)F)cc(C(F)(F)F)c4)C3)CC2)cc1	.	.	.	-5.8	-43.3%[12.7 µM]	13.5%
Cc1ccc(CNC(=O)CN2C(=O)C3CCCCN3c3ccc(C(=O)N(C)C)cc32)cc1 (centres undefined)	17.0%	13.8%	2.7%	.	5.3%[59 µM]	.
CCOc1ccc(N2C(=O)C3C(c4ccc(OC)cc4OC)NC(CCSC)(C(=O)OC)C3C2=O)cc1 (centres undefined)	.	.	.	0.2	12.8%	17.1%
CCc1nc2ccc(C(=O)NCc3ccc(OC)c(OC)c3)cc2nc1CC	-1.2%	-8.5%	-6.4%	.	6.1%[59 µM]	.
SMILES	Tau fibril ThT	Tau fluor counter	Tau fibril FP	Coupling enz	G9a block	Sfp inh
COc1cccc(CNC(=O)c2cnc3sc(N4CCCC4)nn3c2=O)c1OC	-1.2%	-3.1%	-2.9%	.	9.0%[59 µM]	.
CCOc1ccc(-n2c(=O)c3c4c(sc3n(CC(=O)NC(C)CC)c2=O)CCC4)cc1 (centres undefined)	-3.4%	-0.9%	-0.2%	.	33.1%[59 µM]	.
CCC(C)C(NC(=O)OC(C)(C)C)C(=O)NC1COC2CC(n3ccc(=O)[nH]c3=O)OC12 (centres undefined)	.	.	.	2.4	.	9.8%
N#CC(C#N)=C(N)/C(C#N)=C/c1cc(O)c(O)c(O)c1	11.2µM*	?	?	.	5.62µM*	39.8µM*
Cc1cc(C(=O)OCC(=O)N(C)c2c(N)n(Cc3ccccc3)c(=O)[nH]c2=O)c(C)n1-c1ccccc1	.	.	.	.	23.5%[12.7 µM]	.
COc1ccc(CNCc2ccco2)cc1OCc1ccccc1	-6.8%	-3.4%	5.5%	-1.7	12.6µM*	?
CCOC(=O)CCC(=O)Nc1nnc2n1CCS2	-0.7%	-2.0%	4.6%	.	12.6µM*	.
S=c1[nH]nc(CN2CCCC2)n1Cc1ccccc1	-3.0%	4.4%	8.6%	2.4	50.1µM*	16.2%
COc1ccc(N2CC(C(=O)Nc3nnc(SCC(=O)NC4CCCC4)s3)CC2=O)cc1 (centres undefined)	.	.	.	.	31.6µM*	?
Oc1ccc(C2C(c3ccccc3)=NN=C(c3ccccc3F)N2O)c(O)c1 (centres undefined)	-5.3%	-8.7%	0.4%	2.0	50.1µM*	-7.1%
CCOC(=O)c1c(NC(=O)/C=C/C(=O)O)sc(C)c1-c1ccc(C)c(C)c1	?	-1.9%	-6.4%	16.7	.	25.1µM*
O=C(CSc1nnc(Nc2ccccc2)s1)NCc1cccs1	-5.0%	-12.5%	-2.9%	3.1	39.8µM*	5.8%
CCOC(=O)Cn1c(=O)oc2cc(S(=O)(=O)N3CCN(c4ccc(Cl)cc4)CC3)ccc21	6.7%	-20.7%	-5.6%	.	-9.2%[59 µM]	.
CC1=C(C(=O)Nc2ccc(C(=O)N3CCN(c4cccc(Cl)c4)CC3)cc2)SCCO1	.	.	.	0.2	44.7µM*	-4.6%
CC(=O)c1ccc(NCC(=O)N2CCN(c3ccccc3)CC2)cc1	?	-15.1%	-2.8%	-1.1	14.1µM*	1.6%
Nc1nc(Cl)nc2c1ncn2[C@@H]1O[C@H](COP(=O)(O)OP(=O)(O)OP(=O)(O)O)[C@@H](O)[C@H]1O	.	.	.	.	26.7µM*	.
CCCCSc1nc2c(cc1C#N)CCC2	-0.7%	-11.7%	-4.7%	4.7	3.98µM*	?
O=c1ccn([C@@H]2O[C@H](COP(=O)(O)O)[C@@H](O)[C@H]2O)c(=O)[nH]1	5.5%	-3.2%	-1.1%	.	32.5%[59 µM]	2.2%
COc1ccc(CNC(=O)C2CCN(C(=O)N3CCOc4ccc(Cl)cc43)CC2)cc1	?	-16.3%	-4.4%	.	1.1%[59 µM]	.
Cc1ccc(NC(=O)C2CCN(c3ncnc4sc(C)c(C)c34)CC2)cc1S(=O)(=O)N(C)C	.	.	.	.	14.1µM*	.
O=C(CCc1ccc(Oc2cc([N+](=O)[O-])cc([N+](=O)[O-])c2)cc1)N1CCCCC1	1.5%	1.2%	-2.3%	-2.4	?	14.1µM*
